# HT1080 IDH1KD tx – kills HT-1080 cells with IDH1 knockdown; hit rate 2% among 360,000; AID 686971; Potency, µM (series often up to 46.1 µM), inactives show top-dose activity, negative = toxicity, hits mostly cytotoxic; HT-1080 IDH1 knockdown viability, ATP luminescence, 48 h;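 further: 0% = DMSO wells and -100% = cell-free medium wells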
#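 Knockdown cells (IDH1KD HT-1080) received compounds 2 h after plating at 750 cells/well and were kept 48 h at 37 °C in 5% FBS RPMI. A CellTiter-Glo luminescence read gave % activity for curve fitting.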
# KB-V1 MDR tox – kills drug-selected multidrug resistant KB-V1 cells | KB-V1 MDR cells viability, CellTiter-Glo, 72 h | Potency, µM (titrated, usually from 46.1 µM), usual class: cytotoxic | hit rate 3.4% among 400,000 | AID 1347076; further: on the % scale 0 is the no-effect control and ±100 the full control effect; nearly all actives have a fitted effect of over 60% in size
#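 Following 72 h at 37 degrees C with compound, KB-V1 cell viability was read by CellTiter-Glo luminescence, medium being phenol-red-free DMEM plus 10% FBS; concentration-response parameters came from normalized, curve-fitted qHTS data.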
# HT1080NT lethal – kills 2HG-producing HT-1080-NT fibrosarcoma cells; HT-1080-NT fibrosarcoma viability, CellTiter-Glo ATP luminescence, 48 h; hit rate 1.6% among 360,000; Potency, µM (top dose mostly 46.1 µM), without a hit: top-dose activity, negative = less viability, most hits filed as cytotoxic;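 further: NT is the 2HG producing partner of a matched IDH1 knockdown line; 0% = DMSO-treated cells and -100% = media-only wells without cells; nearly all actives have a fitted effect of over 55% in size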
#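 Fibrosarcoma NT cells, 750 per well in 5% FBS RPMI, were exposed to compound for 48 hours. Viability: CellTiter-Glo luminescence.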
# SW480 rerep – induces DNA re-replication in SW480 colon adenocarcinoma cells | hit rate 1.8% among 340,000 | Potency, µM (series often up to 46.1 µM), for the others: at the highest dose re-replication activation, hits mostly activators | AID 624297 | SW480 DNA re-replication, Hoechst DNA content imaging, 48 h; further: % of control where 0% means no effect; nearly all actives have a fitted effect of over 55% in size
#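 Hoechst fluorescence of nuclei (405 nm excitation, 500-530 nm emission) measured by plate-scanning imager after 48 hr compound exposure at 37 C; re-replication scored as increased number of nuclei with elevated intensity.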
# KB-3-1 tox – kills parental KB-3-1 adenocarcinoma cells | KB-3-1 viability, CellTiter-Glo ATP luminescence, 72 h | Potency, µM (doses to about 46.1 µM), most hits filed as cytotoxic | hit rate 1.4% among 400,000; further: on the % scale 0 is the no-effect control and ±100 the full control effect; nearly all actives have a fitted effect of over 60% in size
#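 KB-3-1 cells, DMEM (no phenol red) + 10% FBS; compound by pin transfer, 72 h, 37 °C. Readout: CellTiter-Glo luminescence after 10 min. Data normalized, curve-fitted.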
# MCF10A rereplic – DNA re-replication induction in MCF 10a cells; MCF 10A DNA re-replication, Hoechst nuclear intensity, 48 h; Potency, µM (titrated, usually from 46.1 µM), without a hit: at the highest dose activity, positive = re-replication, actives largely listed as activators; hit rate 2.9% among 350,000; AID 624296; further: % of control where 0% means no effect; nearly all actives have a fitted effect of over 50% in size
# * marks the source's active call; other numbers are inactive results; i = inactive; ? = inconclusive; . = no result given; [ ] = another dose, or the depositor's remark. The list is not random: actives were taken first. Their share in the collection is about 8%. The call rests on the fitted dose curve; in most records, active means well fitted curve in the direction sought with a large enough effect; inconclusive means small, poorly fitted or top-dose-only effect, or another doubt; inactive means no such curve, though single readings can be large; an effect the other way counts as inactive or inconclusive. Potency means the concentration at half of the fitted maximal effect.
SMILES,HT1080 IDH1KD tx,KB-V1 MDR tox,HT1080NT lethal,SW480 rerep,KB-3-1 tox,MCF10A rereplic
Cc1nc(NCCN2CCOCC2)c2nnn(Cc3c(F)cccc3Cl)c2n1,-2%,18µM*,3%,16%,i,1%
Cc1cccc(NC(=O)c2ccc(N3CCOCC3)c([N+](=O)[O-])c2)n1,6%,?,6%,-16%,i,2%
COc1cc(OC)c2c(-c3cccc(-c4ccc(OC(F)(F)F)cc4)c3)cc(=O)oc2c1,5%,i,5%,-68%,i,-2%
CCN(CC)CCN1c2ccccc2Sc2ccc3ccccc3c21,?,i,?,18µM*,i,?
CC1Nc2ncnc(N3CCN(c4ccccc4)CC3)c2N(Cc2ccc(Br)cc2)C1=O (centres undefined),?,?,-27%,6%,?,16µM*
COC(=O)c1cnn(-c2nc(OC)cc(OC)n2)c1C,2%,16µM*,-3%,-14%,i,-2%
COc1ccccc1Cn1c(C)c(C(=O)NCc2cccc(C)c2)sc1=O,-10%,?,-11%,.,i,.
Cc1ccc(S(=O)(=O)N(CC(=O)NC2CCCC2)c2cccc(C)c2)cc1,7%,4.1µM*,10%,-4%,i,-6%
Cc1ccc(C2NC(=O)c3ccccc3N2)c(C)c1 (centres undefined),18µM*,5.8µM*,7.3µM*,?,3.7µM*,6.5µM*
CCOC(=O)c1c(C)n(C)c2cc(OCCN(CC)CC)ccc12,3%[9.24 µM],?,-24%,0%,i,28%
O=C(/C=C\Nc1ccc2c(c1)OCO2)c1cccs1,6.5µM*,i,?,-56%,?,-14%
Cc1ccc(CC(=O)Nc2ccc3c(c2)N(C)C(=O)c2ccccc2S3)cc1,.,18µM*,.,.,i,.
CCOC(=O)Cc1ccc(NC(=O)Nc2cccc(OCc3cc(=O)n4cc(C)ccc4n3)c2)cc1,.,i,.,.,i,.
O=S(=O)(c1ccc2nc(-c3ccccc3)[nH]c2c1)N1CCN(c2ccc(Cl)cc2)CC1,?,?,-25%,?,i,16µM*
CCCn1c(=N)c(S(=O)(=O)c2ccc(F)cc2)cc2c(=O)n3cccc(C)c3nc21,5%,i,20%,?,i,5.2µM*
Cc1cc(C)c(OCCOCCn2c(-c3ccc(Cl)cc3)nc3ccccc3c2=O)c(C)c1,.,?,.,.,i,.
Cc1cc(=O)[nH]c(N/N=C/C2=C(N3CCOCC3)C(=C\c3ccc(Cl)cc3)/CC2)n1,-28%,?,-28%,1%,i,?
O=C(CN1CCC(NC(=O)c2cccc(F)c2)CC1)NCc1ccccc1F,0%,18µM*,2%,3%,i,5%
CCN(CC)CCNC(=O)c1cc(-c2ccc(Br)s2)nc2ccccc12,?,?,18µM*,?,i,?
O=C(CN1CCCCC1)Nc1ccc(NC(=O)c2ccccc2Cl)cc1Cl,-1%,4.6µM*,-1%,-50%,23µM*,?
CCOc1ccc(S(=O)(=O)N2CCN(c3nc(-c4ccccc4)nc4ccccc34)CC2)cc1OCC,.,i,.,.,i,.
CCCCC(=O)Nc1cccc(NC(=O)c2ccccc2Br)c1,-1%,5.2µM*,2%,-5%,i,4%
COc1cc(CCC(=O)OCC(=O)Nc2sccc2C(N)=O)cc(OC)c1OC,-11%,i,-7%,16µM*,i,-20%
CC1CCC2(C1)N=C(Nc1nc3ccccc3o1)NC1=C2C(=O)CCC1 (centres undefined),.,i,.,.,i,.
Cc1ccc(NC(=O)CN2c3cccc4cccc(c34)S2(=O)=O)cc1,-8%,23µM*,-8%,-2%,i,?
SMILES,HT1080 IDH1KD tx,KB-V1 MDR tox,HT1080NT lethal,SW480 rerep,KB-3-1 tox,MCF10A rereplic
CC1(Oc2ccc3ccccc3c2)CCN(Cc2cccn2-c2nccs2)C1 (centres undefined),15µM*,i,21µM*,.,i,.
Cc1ccc(NS(=O)(=O)c2ccc(NC(=O)C3CCCO3)cc2)cc1 (centres undefined),-8%,13µM*,-12%,-4%,i,-2%
CCOC(=O)c1c(CC(C)C)csc1NC(C)=O,-10%,i,-13%,16%,i,-6%
Cc1ccc(C)c(S(=O)(=O)N2CCN(c3nc(-c4cccnc4)nc4ccccc34)CC2)c1,-7%,i,-20%,-2%,?,0.65µM*
O=C(NCC(c1cccnc1)N1CCN(c2ccc(F)cc2)CC1)OCc1ccccc1 (centres undefined),-5%,?,-7%,4%,i,4%
O=C(CC1N=C2c3ccccc3N=C(SCc3ccccc3Cl)N2C1=O)NCc1cccs1 (centres undefined),.,i,.,.,i,.
Cc1oc(C)c2c(=O)ccc3c(c12)OC(N)=C(C#N)C3c1ccccc1 (centres undefined),-9%,i,-5%,-1%,i,?
CCOc1ccc(S(=O)(=O)Nc2cccc(-c3ccc(OCC)nn3)c2)cc1,.,i,.,.,i,.
O=C(Nc1ccccc1F)c1cnc(N2CCCCC2)c2ccccc12,.,i,.,.,i,.
Cc1ccnc(Nc2nc(-c3sc(C)nc3C)cs2)c1,?,?,?,?,?,23µM*
CC(=O)N1CCN(c2ccc(Oc3ccc([N+](=O)[O-])c(C(F)(F)F)c3)cc2)CC1,-29%,5.2µM*,?,8%,?,?
Cc1ccc2c(c1)N(CC(=O)Nc1ccccc1C(F)(F)F)C(=O)c1cccnc1O2,.,i,.,.,i,.
CNc1ccc(Br)cc(C(=O)/C=C/c2ccc(OC)cc2OC)c1=O,-17%,?,-7%,0%,i,?
Cc1ccc(Cn2c(=N)n(CC(=O)c3ccc([N+](=O)[O-])cc3)c3ccccc32)cc1,-13%,15µM*,-3%,?,18µM*,9.2µM*
O=C(c1ccccc1)C(I)(I)N1CCOCC1,.,i,.,.,?,.
